From PubChem BioAssay
AddAB inh = less growth of phage-infected E. coli with AddAB | E. coli expressing H. pylori AddAB, absorbance growth | actives 0.29% (n = 330,000) | inhibition, % at 11.9 µM; in the data active = inhibition above about 12%
phage Ecoli inh = E. coli growth loss with phage present; growth absorbance; actives 0.26% (n = 360,000); inhibition, % at 11.9 µM; in the data active = inhibition above about 11%
E coli growth-1 = blocks Escherichia coli growth | OD600, 23 h; stronger effect = lower value | actives 0.21% (n = 330,000) | OD600 absorbance (concentration not given with the values);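 active = OD600 absorbance below the run mean of sample wells minus 3.6 SD, in any replicate, cut at about 0.56 in these data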
Tat export inh = blocks Tat-dependent protein export in E. coli. E. coli MC4100 TorA-mCherry Tat export, fluorescence. actives 0.036% (n = 340,000). inhibition, % at 10 µM. AID 488895;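 active = mean replicate inhibition at least 50% and at least half of replicates individually reaching 50%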;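 note: exported cargo escapes ClpAP degradation while cytoplasmic cargo is degraded and loses fluorescence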
E coli growth-2 = counter-screen for AddAB inhibitors: E. coli growth inhibition; E. coli V3065 growth, OD600 absorbance, 18 h; inhibition, % at 11.9 µM; actives 0.27% (n = 330,000);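 active = inhibition above the campaign's mean inhibition across all tested compounds plus 3 SD, cut at about 9.9% in these data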;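 note: uninfected addAB+ strain grown without phage in ampicillin broth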
RecBCD conf = growth loss of phage-infected V66 E. coli, RecBCD confirmation screen; shares compounds with phage Ecoli inh; E. coli V66 + T4 2- phage, growth OD; inhibition, % at 11.9 µM; actives 45% (n = 890);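 active = mean inhibition over triplicates exceeding the hit threshold derived in the original primary screen, cut at about 11% in these data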
Ecoli viability = counter-screen for RecBCD inhibitors: inhibitors of bacterial viability; E. coli viability, absorbance (OD) growth; actives 29% (n = 890); inhibition, % at 11.9 µM; AID 651983; shares compounds with phage Ecoli inh; in the data active = inhibition above about 20%;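 note: E. coli strain V66 grown with compound alone and no phage infection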
AddAB phage OD = growth loss of phage-infected AddAB E. coli, RecBCD counter-screen; shares compounds with phage Ecoli inh; E. coli expressing H. pylori AddAB + T4 phage, OD growth; gene 2 mutant T4, recBCD-deleted host; inhibition, % at 11.9 µM; actives 45% (n = 890); AID 651984;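 active = mean inhibition above the solvent-only control wells' mean plus 3 SD, cut at about 22% in these data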;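 note: higher means less bacterial growth from phage killing when AddAB is blocked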
Hits are given with their value. Hits are enriched below; roughly 0.51% of the tested compounds scored in any of these assays.

O=C(CCn1cnc(-c2ccccc2)c1-c1ccccc1)N/N=C/c1ccccc1O was read as AddAB inh inactive, phage Ecoli inh 11, Tat export inh inactive, E coli growth-2 inactive, RecBCD conf inactive, Ecoli viability inactive and AddAB phage OD inactive.
O=C(NCc1ccccc1)C1=CC(c2ccc3c(c2)OCO3)CC(OCCCCO)O1 (stereo not given) was read as E coli growth-1 inactive.
O=C(CNC(=O)c1ccc(Br)cc1)NN=Cc1ccc[nH]1 was read as E coli growth-1 inactive.
For Cc1ccc(S(=O)(=O)N2CCOCC2)cc1NC(=O)CNCc1ccc(Cl)cc1Cl the results were AddAB inh inactive, phage Ecoli inh 12, E coli growth-1 inactive, Tat export inh inactive, E coli growth-2 inactive, RecBCD conf inactive, Ecoli viability inactive and AddAB phage OD inactive.
O=C(Nc1nnc(N2CCCCCC2)s1)c1cc(-c2ccc(Br)cc2)on1 was read as AddAB inh inactive, phage Ecoli inh inactive, E coli growth-1 inactive, Tat export inh inactive and E coli growth-2 inactive.
COc1ccc(C(=O)CSc2nnc3ccc(-c4ccccn4)nn23)cc1 was read as AddAB inh inactive, phage Ecoli inh 25, E coli growth-1 inactive, Tat export inh inactive, E coli growth-2 inactive, RecBCD conf inactive, Ecoli viability inactive and AddAB phage OD inactive.
O=S(=O)(c1ccc(Cl)nc1)N1CCc2ccccc21 was read as AddAB inh inactive, phage Ecoli inh 95, E coli growth-1 inactive, Tat export inh inactive, E coli growth-2 inactive, RecBCD conf inactive, Ecoli viability inactive and AddAB phage OD inactive.
Screening NC(=S)NN=Cc1nccc2c(C(F)(F)C(F)(F)C(F)(F)F)cccc12 returned phage Ecoli inh 14.6, RecBCD conf inactive, Ecoli viability inactive and AddAB phage OD inactive.
CC1OC2CC(=O)OC2C2=C1C(=O)c1c(O)cccc1C2=O (stereo not given) was read as phage Ecoli inh 14, RecBCD conf inactive, Ecoli viability inactive and AddAB phage OD inactive.
`Cn1nnnc1SCc1ccc(F)cc1` gave AddAB inh inactive, phage Ecoli inh 19.9, E coli growth-1 inactive, Tat export inh inactive, E coli growth-2 inactive, RecBCD conf inactive, Ecoli viability inactive and AddAB phage OD inactive.
For O=C(CN1CCOCC1)NN=Cc1ccc([N+](=O)[O-])o1 the results were phage Ecoli inh 17, RecBCD conf inactive, Ecoli viability inactive and AddAB phage OD 54.
O=C1c2ccccc2C2=Nc3ccccc3SC(c3cccc(F)c3)C12 (stereo not given) was read as AddAB inh inactive, phage Ecoli inh 15.6, E coli growth-1 inactive, Tat export inh inactive, E coli growth-2 12.3, RecBCD conf 12.5, Ecoli viability inactive and AddAB phage OD 26.2.
`COc1cc(CCCN2CCNCC2Cc2ccc(O)cc2)cc(OC)c1OC` (stereo not given) gave E coli growth-1 inactive.
`Cc1[nH]nc(-c2cccnc2)c1N=NN(C)C` gave phage Ecoli inh 99, Tat export inh 142, RecBCD conf 103, Ecoli viability 104 and AddAB phage OD 102.
Cc1nn(-c2ccccc2)c(N2CCCC2)c1/C=N/NC(=O)c1ccccc1O was read as AddAB inh inactive, phage Ecoli inh inactive, Tat export inh inactive and E coli growth-2 inactive.
For CCOc1cccc(C=NNC(=O)C(=O)Nc2cccc(C(F)(F)F)c2)c1O the results were phage Ecoli inh 18, RecBCD conf 11, Ecoli viability inactive and AddAB phage OD inactive.
Screening Cc1ccc2nc(-c3ccncc3)c(Nc3ccccc3)n2c1 returned AddAB inh inactive, phage Ecoli inh inactive, E coli growth-1 inactive, Tat export inh inactive and E coli growth-2 inactive.
O=C(Nc1ccc2[nH]ncc2c1)c1ccc(F)cc1 was read as AddAB inh inactive, phage Ecoli inh 12, E coli growth-1 inactive, Tat export inh inactive, E coli growth-2 inactive, RecBCD conf inactive, Ecoli viability inactive and AddAB phage OD inactive.
For CCOC(=O)c1[nH]c2cc(OC)c(OC)cc2c1NC(=O)c1nonc1C the results were AddAB inh inactive, phage Ecoli inh 14, E coli growth-1 inactive, Tat export inh inactive, E coli growth-2 inactive, RecBCD conf inactive, Ecoli viability inactive and AddAB phage OD inactive.
Nc1ncn(C2CC(O)C(CO)O2)c(=O)n1 (stereo not given) was read as E coli growth-1 inactive.
`O=C(N/N=C/c1ccc([N+](=O)[O-])o1)c1ccc2c(c1)OCO2` gave phage Ecoli inh 11, Tat export inh inactive, RecBCD conf 12, Ecoli viability inactive and AddAB phage OD 103.
Screening O=c1ccc2cc3c([nH]c4ccc(Br)cc43)oc-2c1O returned AddAB inh inactive, phage Ecoli inh 14, E coli growth-1 inactive, Tat export inh inactive, E coli growth-2 inactive, RecBCD conf inactive, Ecoli viability inactive and AddAB phage OD inactive.
Screening O=C(CN1C(=O)S/C(=C\c2ccc(O)cc2)C1=O)c1ccccc1 returned AddAB inh inactive, phage Ecoli inh inactive, Tat export inh inactive and E coli growth-2 inactive.
`C=CCOC(=O)C1=CC(c2ccc(C(F)(F)F)cc2)CC(OCCCCO)O1` (stereo not given) gave E coli growth-1 inactive.
For CC(NC(=O)Nc1nnc(C(F)(F)F)s1)(C(F)(F)F)C(F)(F)F the results were AddAB inh inactive, phage Ecoli inh 13, E coli growth-1 inactive, Tat export inh inactive, E coli growth-2 11, RecBCD conf 15, Ecoli viability inactive and AddAB phage OD inactive.
Screening O=S(=O)(Oc1ccccc1)c1cccnc1 returned AddAB inh inactive, phage Ecoli inh 100.7, E coli growth-1 inactive, Tat export inh inactive, E coli growth-2 inactive, RecBCD conf inactive, Ecoli viability inactive and AddAB phage OD inactive.
`CSC1SCC2C(=O)N(C)C(C(C)C)C(=O)OCC(NC(=O)c3cnc4ccccc4n3)C(=O)NC(C)C(=O)N(C)C1C(=O)N(C)C(C(C)C)C(=O)OCC(NC(=O)c1cnc3ccccc3n1)C(=O)NC(C)C(=O)N2C` (stereo not given) gave phage Ecoli inh 99.1, Tat export inh inactive, RecBCD conf 88.8, Ecoli viability 91.8 and AddAB phage OD 80.8.
For COc1ccc(SCCN2CCC(C(C)(C)C)CCC2=O)cc1 (stereo not given) the results were E coli growth-1 inactive.
`O=[N+]([O-])c1ccc(C=NNS(=O)(=O)c2ccc(Cl)cc2)o1` gave E coli growth-1 inactive.
CCN(CC)S(=O)(=O)c1cccc(NC(=O)CC2CCCC2)c1 was read as AddAB inh inactive, phage Ecoli inh inactive, E coli growth-1 inactive, Tat export inh inactive and E coli growth-2 inactive.
